Bioassay records (PubChem)
Most compounds without a hit are left out; they make up all but 6.2% or so of the library.
Lassa entry inh: qHTS for Inhibitors of binding or entry into cells for Lassa Virus. Lassa virus pseudotype entry inhibition, cell reporter. Potency, µM (highest dose often 37.9 µM), actives largely listed as inhibitors. 300,000 tested, 1.2% active. AID 540256, 2011; calls by dose curve; tested in HEK293 cells; note: nearly all actives have a fitted effect of over 50% in size
Marburg entry inh: qHTS for inhibitors of binding or entry into cells for Marburg Virus; Marburg virus pseudotyped entry inhibition, cell reporter; Potency, µM (series often up to 37.8 µM), most hits filed as inhibitors; 300,000 tested, 1.8% active; AID 540276, 2011; calls by dose curve; tested in HEK293 cells
FMDV inh: High Throughput Screening for Foot and Mouth Disease Virus Antivirals | FMDV antiviral cell-based qHTS | Potency, µM (titrated, usually from 57.9 µM), most hits filed as inhibitors | 410,000 tested, 1.2% active; calls by dose curve; tested in HEK293T cells; note: read-out not given here; nearly all actives have a fitted effect of over 45% in size
HCMV inh: qHTS Assay for inhibitors of the human cytomegalovirus (HCMV) | HFF cells, HCMV-luciferase reporter, 72 h; hits give low values | activity change, negative = inhibition, % at 57.5 µM | 410,000 tested, 4.5% active; in the data active = activity change below about -60%; inconclusive = no clear call, values can overlap the other calls; inactive = above about -39%
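HFF cells seeded 16 h at 37C, treated with compounds, infected with luciferase-reporter HCMV at MOI 1 PFU/cell; luciferase read at 72 h post infection, normalized to buffer-only and Salinomycin controls.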
Each line names hits and unclear results; the compound was inactive in the other large screens; ! = not confirmed by another sample.

CCCCN(C(=O)CSc1nc(CCC)cc(=O)[nH]1)c1c(N)n(Cc2ccccc2)c(=O)[nH]c1=O	Marburg entry inh inconclusive
COc1ccccc1NS(=O)(=O)c1cccc(NC(=O)NC2CCCCC2)c1	Lassa entry inh inconclusive, Marburg entry inh inconclusive, HCMV inh -76
CSc1ncccc1C(=O)N1CCCC(C(=O)c2ccc3ccccc3c2)C1 (stereo not given)	Lassa entry inh 11µM, Marburg entry inh inconclusive, FMDV inh inconclusive
O=S(=O)(Cc1cc(Cl)nc(-c2ccncc2)n1)c1ccccc1	Marburg entry inh inconclusive, HCMV inh -66
Cc1cc(N2CCC(C)CC2)n2ncc(-c3ccccc3)c2n1	Lassa entry inh inconclusive, Marburg entry inh inconclusive, FMDV inh inconclusive, HCMV inh -64
Cn1c(CN2CCOCC2)nc2cc(NC(=O)COc3ccccc3)ccc21	FMDV inh inconclusive, HCMV inh inconclusive (no result: Lassa entry inh)
COC(=O)c1cn(NC(=O)c2cccc(F)c2)c(=O)c2ccccc12	none
CCc1cc2c(nc1CC)CCN(CC/C(C)=N/OC[C@H]1O[C@H](c3ccccc3)C=C[C@@H]1Oc1ccc(OC)cc1)C2	none (no result: FMDV inh, HCMV inh)
Cc1c(P(=S)(c2ccccc2)c2ccccc2)[n+]2ccccc2n1CCc1ccccc1	FMDV inh inconclusive, HCMV inh -98 (no result: Lassa entry inh, Marburg entry inh)
CCc1nc2c(OCCOc3ccccc3)cccn2c1N(C)C(=O)C1CC1	none (no result: Lassa entry inh, Marburg entry inh, HCMV inh)
CCN(CC)CCn1c2c(c(SCC(=O)Nc3nc(C)cs3)nc1=O)CCC2	Marburg entry inh inconclusive
O=C(COc1ccc(S(=O)(=O)NC2CCCCC2)cc1Cl)Nc1ccc2c(c1)OCO2	Lassa entry inh inconclusive, Marburg entry inh inconclusive
O=C(O)CCN1C(=O)/C(=C/c2cn(-c3ccccc3)nc2-c2cccs2)SC1=S	Marburg entry inh inconclusive, HCMV inh -61
COc1nonc1NC(=O)CSc1nc2ccccc2[nH]1	HCMV inh -64
CCN(Cc1ccccc1)C(=O)Cn1c(=O)n(Cc2ccccc2)c(=O)c2c1c1cc(OC)ccc1n2C	none
O=C(Nc1ccc(S(=O)(=O)N2CCCCC2)cc1)c1ccc(CN2CCc3ccccc3C2)cc1	Lassa entry inh inconclusive, Marburg entry inh inconclusive, FMDV inh inconclusive, HCMV inh -73.8
CCOc1ccc(C(=O)Nc2ccc(S(=O)(=O)N3CCCCC3c3cccnc3)cc2)cc1 (stereo not given)	Lassa entry inh inconclusive, FMDV inh 32µM, HCMV inh -89 (no result: Marburg entry inh)
CC1CCCCN1S(=O)(=O)c1ccc(C(=O)Nc2nnc(-c3ccncc3)o2)cc1 (stereo not given)	Lassa entry inh inconclusive, Marburg entry inh inconclusive, HCMV inh -71
O=C(c1ccccc1Br)N1CCC(c2nc3ccccc3o2)CC1	none
O=c1[nH]c2cc3c(cc2cc1CN(CC1CCCO1)S(=O)(=O)c1ccc(Cl)cc1)OCCO3 (stereo not given)	none
COc1cc(CNc2ccc3[nH]c(=O)[nH]c3c2)ccc1OCc1cccc(C)c1	Lassa entry inh inconclusive, HCMV inh -66.1
O=[N+]([O-])c1ccc(S(=O)Cc2ccccc2)c([N+](=O)[O-])c1 (stereo not given)	Lassa entry inh 11µM, Marburg entry inh inconclusive, FMDV inh 14µM, HCMV inh -97
CCCn1c(N)c(Br)c(=O)[nH]c1=O	none
CN(C)CCNC(=O)/C(=C/c1ccc(-c2cccc(Cl)c2)o1)NC(=O)c1ccccc1	Lassa entry inh inconclusive, Marburg entry inh 8.2µM
Cc1ccc(NC(=O)CCNS(=O)(=O)c2cccs2)cc1F	none
O=C1c2ccccc2C(=O)c2c1ccc1c(=O)n(-c3ccccc3)[nH]c21	HCMV inh -65
C=CCNC(=O)c1onc(CSc2ccc(C(C)C)cc2)c1C(=O)O	none (no result: Lassa entry inh, Marburg entry inh)
COc1cc2c(O)c3c(c(-c4ccc5c(c4)OCO5)c2cc1OC)C(=O)OC3	Lassa entry inh 3.7µM, Marburg entry inh 2.3µM, HCMV inh -96 (no result: FMDV inh)
Cc1ccc(C)c(N2CCN(C(=O)CN3C(=O)CSc4c3c(C)nn4-c3ccccc3)CC2)c1	FMDV inh 35.5µM (no result: Marburg entry inh)
O=c1c2c3c(sc2ncn1/N=C/c1ccc([N+](=O)[O-])o1)CCCC3	Lassa entry inh inconclusive, FMDV inh 28.2µM
CCc1ccc(NC2=CC(=O)C(=O)c3ccccc32)cc1	Lassa entry inh inconclusive, Marburg entry inh inconclusive
Cc1cc(C)cc(NC(=O)Cn2cc(C(=O)C3CCCCC3)c3ccccc32)c1	none
COc1cc(C(=O)NCCC(=O)NC2CCCc3ccccc32)cc(OC)c1OC (stereo not given)	Marburg entry inh inconclusive
O=C(CN1C(=O)c2ccccc2S1(=O)=O)NC(Nc1ccccc1F)C(Cl)(Cl)Cl (stereo not given)	HCMV inh -105
Cc1ccc(CNC(=O)c2cnn3c(C)c(Cc4c(F)cccc4Cl)c(C)nc23)cc1	FMDV inh inconclusive (no result: Marburg entry inh)
CCC(=O)OCOc1ccc(/C=C2/CCC(CN(C)C)C2=O)cc1 (stereo not given)	Lassa entry inh inconclusive, Marburg entry inh inconclusive, FMDV inh 32µM, HCMV inh inconclusive
COc1ccc(C(=O)/C=C/Nc2cc(C)ccn2)cc1	Lassa entry inh inconclusive, Marburg entry inh 1.3µM
CCCCN(C)CCNC(=O)C1CCN(c2nc3ccc(CC)cc3s2)CC1	Marburg entry inh inconclusive, HCMV inh -98
N/C(Cc1ccc(Cl)cc1)=N\OC(=O)c1ccccc1	Lassa entry inh inconclusive, Marburg entry inh 12.6µM
O=C(N[C@@H](Cc1ccccc1)C(=O)NC1CCCCCC1)c1ccco1	none
Cc1ccc(-n2[nH]c(C)c(/C=N/NC(=O)c3ccc([N+](=O)[O-])cc3)c2=O)c(C)c1	none (no result: Lassa entry inh, Marburg entry inh, FMDV inh)
CCC(CC)C(=O)N1CC(=O)Nc2ccc(F)cc2C1c1ccccc1 (stereo not given)	none (no result: Lassa entry inh, Marburg entry inh)
CN(C(=O)COC(=O)c1ccc(=O)n(Cc2ccccc2)n1)C1CCS(=O)(=O)C1 (stereo not given)	none
COc1ccc(C2=NCC(=O)N(CC(=O)NCc3ccco3)c3sc4c(c32)CCCC4)cc1	Marburg entry inh inconclusive (no result: FMDV inh)
Cc1cccc(N2CCN(C(=O)C3CCN(C(=O)c4cc5sccc5n4C)CC3)CC2C)c1 (stereo not given)	Marburg entry inh inconclusive, FMDV inh inconclusive, HCMV inh -84 (no result: Lassa entry inh)
CCCCNC(=O)N(C)c1nncnc1C(=O)NC	none
N#CC(C#N)=C(Nc1ccccc1)c1ccccc1	none
CN(Cc1cnc2nc(N)nc(N)c2n1)c1ccc(C(=O)NC(CCC(=O)O)C(=O)O)c2ccccc12 (stereo not given)	Lassa entry inh inconclusive, Marburg entry inh inconclusive, HCMV inh -101.2
Cc1cc(C(=O)CSc2nnc(-c3ccco3)o2)c(C)n1Cc1ccco1	none
COc1ccccc1NC(=S)NC(=O)CCc1ccccc1	Lassa entry inh inconclusive, Marburg entry inh inconclusive
Cc1cccc(N2CCN(CCCNC(=O)C3CCCN(c4ncnc5c4nc4n5CCCCC4)C3)CC2C)c1 (stereo not given)	Lassa entry inh inconclusive, Marburg entry inh 11µM, FMDV inh inconclusive, HCMV inh inconclusive
C=C1CC[C@@H]2[C@](C)(CO)[C@H](O)CC[C@@]2(C)[C@@H]1C/C=C1/C(=O)OC[C@H]1O	none (no result: Lassa entry inh, Marburg entry inh, HCMV inh)
COc1ccc(/C=N/n2cnnc2SCc2ccc(OC)cc2)cc1	Lassa entry inh 2.51µM
CC(C)Cn1cc(C(=O)N2CCN(c3ccccn3)CC2)c2c3ccccc3n(C)c2c1=O	Lassa entry inh 6.5µM, Marburg entry inh 16µM
Cc1ccc(C)n1Cc1ccccc1Cl	none
